From PubChem BioAssay AID1224921 (Broad Institute, 2016)
Screen size: about 1,400 compounds; about 350 (25%) were called active. Another 2% or so got no clear call; they are omitted. How the calls were made is not given here. A selection follows. Potency and affinity values are given separately.

Test: inhibitors of Clostridioides difficile proliferation – 4-point retest, confirmation (AID 1224921);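 further: plate controls were DMSO wells for no effect and levofloxacin 16 µg/mL wells for full effect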
Details: Clostridioides difficile clinical isolate growth, OD600, 24 h, active compounds read low; at 30 µM unless noted

Max activity, inactive:
COc1cccc(C#Cc2ccc([C@H]3[C@@H](CO)N(C(=O)C4CC4)[C@H]3C#N)cc2)c1 19.6%
CO[C@@H]1CN(C)C(=O)c2cc(NC(=O)c3ccccc3)ccc2OC[C@H](C)N(C)C[C@H]1C 6.89% [at 8 µM]
CO[C@@H]1CN(C)C(=O)c2cc(NS(=O)(=O)c3cn(C)cn3)ccc2OC[C@@H](C)N(Cc2cccc(Cl)c2)C[C@H]1C 31.5%
C[C@H](CO)N1C[C@H](C)[C@@H](CN(C)C(=O)NC2CCCCC2)Oc2c(NC(=O)Nc3cccc4ccccc34)cccc2C1=O 61.2%
C[C@@H]1CCCCO[C@@H](CN(C)Cc2ccc3c(c2)OCO3)[C@H](C)CN([C@H](C)CO)C(=O)c2cc(NC(=O)Nc3ccc(F)cc3)ccc2O1 18%
CCCN1C[C@@H](C)[C@H](OC)CN(C)C(=O)c2cc(NC(=O)Nc3cccc(OC)c3)ccc2OC[C@H]1C -7.34% [at 1.95 µM]
CCCN1C[C@@H](C)[C@H](OC)CN(C)C(=O)c2ccc(NC(=O)Nc3c(C)noc3C)cc2OC[C@@H]1C 21.5%
CCCN1C[C@@H](C)[C@H](OC)CN(C)C(=O)c2ccc(NC(=O)CC)cc2OC[C@@H]1C 3.36%
COc1ccc(NC(=O)Nc2ccc3c(c2)[C@@H]2C[C@@H](CC(=O)NCc4ccccc4F)O[C@H](CO)[C@@H]2O3)cc1 -14.3%
C[C@@H]1CN([C@@H](C)CO)C(=O)c2cccc(NS(=O)(=O)c3ccc(Cl)cc3)c2O[C@@H]1CN(C)Cc1ccc(C(F)(F)F)cc1 20.4% [at 1.95 µM]
CCCN(C)C[C@H]1OCCCC[C@H](C)Oc2ccc(NS(=O)(=O)c3c(C)noc3C)cc2C(=O)N([C@@H](C)CO)C[C@@H]1C 19% [at 8 µM]
Cc1ccc(S(=O)(=O)Nc2ccc3c(c2)C(=O)N([C@H](C)CO)C[C@@H](C)[C@H](CN(C)Cc2ccc(Cl)c(Cl)c2)OCCCC[C@H](C)O3)cc1 39% [at 1.95 µM]
C[C@H](CO)N1C[C@H](C)[C@@H](CN(C)Cc2ccc3c(c2)OCO3)OCCCC[C@H](C)Oc2ccc(NC(=O)Nc3ccc4c(c3)OCO4)cc2C1=O 12.4%
Cc1ccc(S(=O)(=O)Nc2ccc3c(c2)C(=O)N([C@@H](C)CO)C[C@H](C)[C@@H](CN(C)Cc2ccc(Cl)c(Cl)c2)OCCCC[C@@H](C)O3)cc1 8.85%
COc1ccc(CN(C)C[C@H]2OCCCC[C@H](C)Oc3ccc(NC(=O)Nc4ccc5c(c4)OCO5)cc3C(=O)N([C@H](C)CO)C[C@H]2C)cc1 21.6%
C[C@@H]1CN([C@@H](C)CO)C(=O)c2cc(NC(=O)Nc3ccc(F)cc3)ccc2O[C@@H](C)CCCCO[C@H]1CN(C)Cc1ccc2c(c1)OCO2 20.9%
COc1ccc(CN(C)C[C@H]2OCCCC[C@@H](C)Oc3ccc(NC(=O)Nc4ccc5c(c4)OCO5)cc3C(=O)N([C@H](C)CO)C[C@H]2C)cc1 17.6%
C[C@@H]1CCCCO[C@@H](CN(C)Cc2ccc3c(c2)OCO3)[C@H](C)CN([C@@H](C)CO)C(=O)c2cc(NC(=O)Nc3ccc4c(c3)OCO4)ccc2O1 14.9%
C[C@@H]1CN([C@@H](C)CO)C(=O)Cc2cc(NS(C)(=O)=O)ccc2O[C@H]1CN(C)Cc1ccccc1 38.5% [at 35 µM]
N#C[C@H]1[C@@H](c2ccccc2)[C@@H](CO)N1S(=O)(=O)c1ccc(-c2ccccc2)cc1 40.9%
Cc1ccc(-c2cnc3c(c2)C(=O)N([C@@H](C)CO)C[C@H](C)[C@@H](CN(C)C(=O)c2ccccc2)O3)cc1 -9.22% [at 0.5 µM]
CN(C)CC(=O)N[C@H]1C=C[C@H](CC(=O)NCCN2CCCCC2)O[C@@H]1CO 12.7% [at 8 µM]
N#C[C@H]1[C@@H](c2ccc(-c3ccccc3)cc2)[C@@H](CO)N1C(=O)Cc1ccncc1 13.6%
CCC(=O)N[C@@H]1C=C[C@@H](CC(=O)OC)O[C@H]1CO -12.2% [at 8 µM]
C[C@@H]1CN([C@H](C)CO)S(=O)(=O)c2ccc(C#CCC3CCCC3)cc2O[C@@H]1CN(C)C(=O)c1ccccn1 46.2% [at 8 µM]
C[C@@H]1CN([C@H](C)CO)C(=O)c2cccc(N(C)C)c2O[C@H]1CN(C)Cc1ccc(C(F)(F)F)cc1 26.1%
CO[C@H]1CN(C)C(=O)c2ccc(NC(=O)c3ccc(F)cc3)cc2OC[C@@H](C)N(C(=O)CN(C)C)C[C@H]1C -10.6% [at 1.95 µM]
C[C@@H]1CCCCO[C@H](CN(C)CC2CCCCC2)[C@H](C)CN([C@@H](C)CO)C(=O)c2cc(NC(=O)Nc3cccc4ccccc34)ccc2O1 -10.7%
C[C@@H]1CCCCO[C@H](CN(C)CC2CCCCC2)[C@@H](C)CN([C@H](C)CO)C(=O)c2cc(NC(=O)Nc3cccc4ccccc34)ccc2O1 12.9% [at 8 µM]
C[C@H](CO)N1C[C@H](C)[C@@H](CN(C)CC2CCCCC2)OCCCC[C@H](C)Oc2ccc(NC(=O)Nc3cccc4ccccc34)cc2C1=O 21.6%
C[C@H]1CCCCO[C@@H](CN(C)CC2CCCCC2)[C@@H](C)CN([C@@H](C)CO)C(=O)c2cc(NC(=O)Nc3cccc4ccccc34)ccc2O1 27.7% [at 8 µM]
C[C@@H]1CN([C@H](C)CO)S(=O)(=O)c2ccc(C#CCC3CCCC3)cc2O[C@H]1CN(C)C(=O)c1ccccn1 43.5%
CO[C@@H]1CN(C)C(=O)c2ccc(NC(C)=O)cc2OC[C@@H](C)N(Cc2cc(F)ccc2F)C[C@H]1C -9.54% [at 8 µM]
Cc1ccc(-c2ccc3c(c2)O[C@@H](CN(C)Cc2cccnc2)[C@@H](C)CN([C@@H](C)CO)S3(=O)=O)cc1 35.1%
CN(C)C(=O)c1ccc(-c2ccc([C@@H]3[C@@H](CO)N(C(=O)C4CCCCC4)[C@H]3C#N)cc2)cc1 -13.2% [at 0.5 µM]
C[C@H]1CCCCO[C@@H](CN(C)C(=O)Nc2ccc(C(F)(F)F)cc2)[C@@H](C)CN([C@@H](C)CO)C(=O)c2cc(NS(=O)(=O)c3ccc(Cl)cc3)ccc2O1 12.1%
C[C@H](CO)N1C[C@H](C)[C@H](CN(C)C(=O)Nc2ccc(C(F)(F)F)cc2)OCCCC[C@H](C)Oc2ccc(NS(=O)(=O)c3ccc(Cl)cc3)cc2C1=O 14.5%
COc1ccc(NC(=O)Nc2cccc3c2O[C@H](CN(C)C(=O)NC2CCCCC2)[C@@H](C)CN([C@H](C)CO)C3=O)cc1 -16%
CO[C@H]1CN(C)C(=O)c2cc(NS(=O)(=O)c3ccc(Cl)cc3)ccc2OC[C@@H](C)N(C(=O)NC(C)C)C[C@@H]1C 11.8%
C[C@H](O)C#Cc1ccc2c(c1)O[C@@H](CN(C)C(=O)c1ccccc1)[C@@H](C)CN([C@@H](C)CO)S2(=O)=O -12.7%
C[C@H](CO)N1C[C@H](C)[C@@H](CN(C)Cc2ccccn2)Oc2cc(C3=CCCCC3)ccc2S1(=O)=O 33.3%
C[C@@H]1CN([C@@H](C)CO)C(=O)Cc2cc(N(C)C)ccc2O[C@H]1CN(C)Cc1ccccc1 9.89%
CO[C@@H]1CN(C)C(=O)c2cc(NC(=O)NC(C)C)ccc2OC[C@H](C)N(C)C[C@@H]1C -5.88%
CCS(=O)(=O)Nc1ccc2c(c1)OC[C@H](C)NC[C@@H](C)[C@@H](OC)CN(C)C2=O 10.9%
CN(C)C(=O)c1ccc(-c2ccc([C@@H]3[C@@H](C#N)N(C(=O)C4CC4)[C@H]3CO)cc2)cc1 19.6% [at 1.95 µM]
O=C(Nc1cc(F)ccc1F)N[C@H]1CC[C@H](CC(=O)N2CCc3ccccc3C2)O[C@@H]1CO -10.9% [at 8 µM]
C[C@@H]1CN([C@@H](C)CO)C(=O)c2cc(NC(=O)Nc3ccc(C(F)(F)F)cc3)ccc2O[C@@H](C)CCCCO[C@H]1CN(C)C 31.7% [at 8 µM]
C[C@@H]1CN([C@@H](C)CO)C(=O)c2cc(NC(=O)CCCN(C)C)ccc2O[C@@H](C)CCCCO[C@@H]1CN(C)Cc1ccc(C(F)(F)F)cc1 -16.2% [at 1.95 µM]
C[C@@H]1CN([C@@H](C)CO)C(=O)c2cc(NC(=O)Nc3ccc(C(F)(F)F)cc3)ccc2O[C@@H](C)CCCCO[C@@H]1CN(C)C 6.76% [at 8 µM]
C[C@H](CO)N1C[C@H](C)[C@@H](CN(C)Cc2ccc(C(F)(F)F)cc2)OCCCC[C@H](C)Oc2ccc(NC(=O)CCCN(C)C)cc2C1=O 16.3%
CCCN(C)C[C@H]1OCCCC[C@H](C)Oc2ccc(NC(=O)Nc3cccc4ccccc34)cc2C(=O)N([C@@H](C)CO)C[C@H]1C 13.8%
C[C@@H]1CN([C@@H](C)CO)C(=O)c2ccccc2-c2ccccc2CO[C@H]1CN(C)C(=O)CCN(C)C -7.53% [at 0.5 µM]
CO[C@H]1O[C@H](CO)[C@@H](OC(=O)Nc2cccc(F)c2)[C@H](OC(=O)Nc2ccc3c(c2)OCO3)[C@H]1OC(=O)Nc1ccc2c(c1)OCO2 8.7%
C[C@H](CO)N1C[C@H](C)[C@@H](CN(C)CC2CCCCC2)Oc2ccc(NC(=O)Cc3cn(C)c4ccccc34)cc2CC1=O 22.1% [at 1.95 µM]
